Results from PubChem BioAssay (NCI).
About 83,000 compounds went through this panel and 20% of them were active in at least one assay; those are over-represented in the sample as a whole.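 The test compound was applied at a single concentration to cells in 96-well plates for 48 hours, and percent growth was recorded.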 Activity calls are given as the source filed them. Rule for the calls: active = growth percent below 10; inactive = the rest.

tested on: A549/ATCC NSCLC; test: NCI-60 one-dose screen, 48 h (100 = growth as untreated, 0 = no growth, -100 = all killed); settings: 10 µM unless noted

SMILES | growth
COc1cc(CNC(=O)C[C@H](C)CCC=C(C)C)ccc1OCc1cn(-c2ccc(Br)cc2)nn1 | 78.6% (inactive)
N#CC1=C(c2cccs2)Nc2c(c(-c3ccccc3)nn2-c2ccccc2)C12C(=O)Nc1ccccc12 (stereo not given) | 5.42% (active)
N#Cc1c(-c2ccc(F)cc2)nc(SCc2ccc(F)cc2)nc1N1CCNCC1 | -74.8% (active)
COc1cc(NC(=O)CSc2nnc(-c3ccc(-c4nc5ccc(Cl)cc5[nH]4)cc3)o2)cc(OC)c1OC | 70.5% (inactive)
CN(C)c1nc(NCCNS(=O)(=O)c2ccc(C(=O)/C=C/c3ccc(C(F)(F)F)cc3)cc2)nc(N2CCOCC2)n1 | 16.6% (inactive)
COc1cc(CNC(=O)C[C@H](C)CCC=C(C)C)ccc1OCc1cn(-c2ccc(Cl)cc2Cl)nn1 | 59.4% (inactive)
O=C(N=Nc1c(O)[nH]c2ccc(Cl)cc12)c1ccc2nc(-c3ccc(Cl)cc3)[nH]c2c1 | 41.5% (inactive)
CC1=C(C(=O)OCc2ccccc2)C(c2ccc(N(C)C)cc2)n2c(nc3ccccc32)N1 (stereo not given) | 94.9% (inactive)
Cn1cc(-c2cc(N)n3nc(-c4c[nH]c5ccc(F)cc45)cc3n2)c2cc(Br)cnc21 | 54% (inactive)
CCCCC[C@@H]1C/C=C(\C)[C@@H](O)C(C)(C)C(=O)[C@@H](C)/C=C(\C)[C@@H]2C[C@H](O)C[C@](O)(CC(=O)O1)O2 | 36.8% (inactive)
COc1ccc2c(c1)c(-c1cc(N)n3nc(-c4c[nH]c5ccccc45)cc3n1)cn2C | -88.1% (active)
COc1ccccc1NC(=O)N/N=C/c1c[nH]c2ccccc12 | 30.5% (inactive)
CC[C@]12C=CCN3CC[C@@]4(c5ccc(OC)cc5N(C)[C@H]4[C@@](O)(C(=O)OC)[C@@H]1OC(=O)CCCC[P+](c1ccc(F)cc1)(c1ccc(F)cc1)c1ccc(F)cc1)[C@@H]32 | 37.5% (inactive)
Cc1ccc(Cl)cc1NC(=O)Nc1nc2ccc([N+](=O)[O-])cc2s1 | -25.8% (active)
Nc1nnc(CS(=O)(=O)c2ccccc2)s1 | 102% (inactive)
N#CC1=C(c2cccs2)Nc2c(c(-c3ccccc3)nn2-c2ccccc2)C12C(=O)Nc1ccc(Br)cc12 (stereo not given) | -9.72% (active)
N#Cc1ccc(C(=O)CSc2nc3c(c(Nc4ccc(S(N)(=O)=O)cc4)n2)CCC3)cc1 | 50% (inactive)
Cc1cccc(-c2ccccc2Oc2ccc3nnc(Cl)n3n2)c1 | 98.7% (inactive)

SMILES | growth
COC(=O)c1cc(C(=O)CBr)n2c1ccc1c3ccccc3ccc12 | 31.3% (inactive)
O=C(Cn1c(/C=C/c2ccc([N+](=O)[O-])cc2)nc2ccccc2c1=O)Nc1ccccc1 | 75.7% (inactive)
CC(C)C[C@H](NC(=O)CNC(=O)C[C@H]1O[C@@H]2OC3(C)CC[C@H]4[C@H](C)CC[C@@H]([C@H]1C)[C@@]24O3)B(O)O | 27.9% (inactive)
COc1ccccc1/C=C/c1cccc(NC(=S)NCCCCN(C)C)c1 | -51.7% (active)
CCCn1c(NC(=O)c2cccc(C(N)=O)c2)nc2cc(CN3CCCCC3)ccc21 | 95.7% (inactive)
Fc1cccc(CNc2nc(SCCN3CCOCC3)nc3c2cnn3CC(Cl)c2ccc(Br)cc2)c1 (stereo not given) | 19.9% (inactive)
COc1ccc(NC(=O)Nc2nc3ccc([N+](=O)[O-])cc3s2)cc1 | 30.2% (inactive)
O=C1c2cccc3c(N4CCN(c5ccccc5)CC4)ccc(c23)C(=O)N1c1cccc(-c2nn(-c3ccccc3)cc2-c2nc3ccccc3s2)c1 | 113% (inactive)
Clc1ccccc1Nc1nnc(-c2c[nH]c3ccccc23)o1 | 22.1% (inactive)
Nc1nnc(-c2cncc(Br)c2)c(-c2c[nH]c3ccc(Br)cc23)n1 | 49.2% (inactive)
O=C(CSc1nc2ccccc2c(=O)[nH]1)NNC(=O)c1ccccc1Cl | 92.3% (inactive)
COc1c2c(c(Br)c3c1C(CCc1ccccc1)N(C)CC3)OCO2 (stereo not given) | 45.9% (inactive)
Cn1cc(-c2cc3nc(-c4c[nH]c5ccccc45)cc(N)n3n2)c2ccccc21 | -81.7% (active)
O=C(/C=C1\C(=O)N(Cc2ccccc2)c2ccccc21)c1cc2ccccc2oc1=O | 104% (inactive)
O=c1ccc(Cn2c(C(F)(F)F)cc3c(Cl)ncnc32)c[nH]1 | 105% (inactive)
O=C1CC(c2ccc(I)cc2)OC2C=Cc3ccccc3C12 (stereo not given) | 102% (inactive)
COC(=O)c1c(C(=O)OC)c2ccc3c4ccccc4ccc3n2c1C(=O)OC | 97.2% (inactive)
